Results filed as inconclusive are left out. Values without a mark were called inactive. The source made the active and inactive calls. The call rests on the fitted dose curve; in most records, active means well fitted cell-killing curve with a large enough effect; inconclusive means small, poorly fitted or top-dose-only effect, or effect the other way; inactive means no such curve, though single readings can be large or run the other way.
Experiment: Viability qHTS for spleen associated tyrosine kinase inhibitor (SYKi) drug resistant MV4-11 cells (AID 1963824); further: nearly all actives have a fitted effect of over 35% in size
Details: SYKi-resistant MV4-11 viability, CellTiter-Glo, 72 h; series mostly up to 45 µM
In short: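 SYK-inhibitor-resistant MV4-11 AML cells were seeded at 500 per well onto compound and cultured 72 hours (37 °C, 5% CO2). CellTiter-Glo was then added, and after 10 min at room temperature, luminescence gave viability.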
For `Cc1cc(OCCCS(C)(=O)=O)cc(C)c1-c1cccc(COc2ccc(C3=CC(=O)NS3=O)cc2)c1` (stereo not given), the Potency was 5.17 µM (active). For `CCS(=O)(=O)N(Cc1cccnc1)c1cccc(-c2ccc(C#N)cc2)c1`, the Potency was 20.6 µM (active). In the case of `CC(=O)O[C@@H]1[C@@H](OC(=O)/C=C/c2ccccc2)[C@H](C)O[C@@H](O[C@H]2[C@@H]3C=CO[C@@H](O[C@@H]4O[C@H](CO)[C@@H](O)[C@H](O)[C@H]4O)[C@@H]3[C@@]3(CO)O[C@@H]23)[C@@H]1OC(C)=O`, the Potency is reported as “inactive”. For `CC(C)(C)n1nc(Cc2cccc([N+](=O)[O-])c2)c2c(N)ncnc21`, the Potency was 5.17 µM (active). In the case of `CC(=O)OC1CC2C(C)(C)C(=O)C=CC2(C)C2CC(=O)C3=C(CCC3C3=CC(O)OC3=O)C12C` (stereo not given), the Potency is reported as 11.2 µM (active). With `NC(=O)N1CCC(CC(=O)N2CCC(C3c4ncc(Br)cc4CCc4cc(Cl)cc(Br)c43)CC2)CC1` (stereo not given) the Potency was 2.06 µM (active). For `O=C(Nc1cccc([N+](=O)[O-])c1)c1cccc(S(=O)(=O)N2CCCCCC2)c1`, the Potency was 6.51 µM (active). With `Nc1nc2ccc([N+](=O)[O-])cc2s1` the Potency was 27.3 µM (active). For `CC1=CCC2C(C)(CO)CCCC2(CO)C1CO` (stereo not given), the Potency was 16.4 µM (active). In the case of `Cc1cc(N=Nc2ccc(S(=O)(=O)Nc3ccccn3)cc2)c(N)cc1O`, the Potency is reported as 2.59 µM (active). In the case of `COc1ccc(/C=C/C(=O)O[C@@H]2[C@@H](OC(C)=O)[C@@H](OC(C)=O)[C@H](O[C@H]3[C@@H]4C=CO[C@@H](O[C@@H]5O[C@H](CO)[C@@H](O)[C@H](O)[C@H]5O)[C@@H]4[C@@]4(CO)O[C@@H]34)O[C@H]2C)cc1`, the Potency is reported as “inactive”. For `O=C1[C@H](Cc2ccc(O)cc2)N2C(=O)CCN(C(=O)NCc3ccccc3)[C@H]2CN1Cc1cccc2ccccc12`, the Potency was 1.48 µM (active). With `Cc1cc(C)c(NC(=O)N(Cc2ccc3c(c2)Cc2ccccc2-3)C2CCCCCC2)c(C)c1` the Potency was 16.4 µM (active). For `Nc1nc2cc(-c3ccc4ncc(C(=O)N5CCOCC5)n4c3)ccc2o1`, the Potency was 10.5 µM (active). Compound `CC1OC(O[C@@H]2[C@H](O)[C@@H](OC3OC(CO)C(O)C(O)C3O)[C@H](OC(=O)[C@]34CCC(C)(C)C[C@H]3C3=CCC5[C@@]6(C)CC[C@H](O[C@@H]7O[C@H](C(=O)O)[C@@H](O)[C@H](O[C@@H]8OC[C@@H](O)[C@H](O)[C@H]8O)[C@H]7O[C@@H]7O[C@H](CO)[C@H](O)[C@H](O)[C@H]7O)[C@@](C)(C=O)C6CC[C@@]5(C)[C@]3(C)C[C@H]4O)O[C@@H]2C)C(O)C(O)C1OC1OCC(O)C(O)C1O` (stereo not given in full) has a viability, % of control of 89.9% [at 4.97 µM]. In the case of `CC(=O)OCC(=O)[C@@]12O[C@@H]1C[C@H]1[C@@H]3CC=C4C[C@@H](O)CC[C@]4(C)[C@H]3CC[C@@]12C`, the Potency is reported as 18.4 µM (active). In the case of `CC1=CC(=O)CC(C)(C)C1CCC(C)O[C@@H]1O[C@H](CO[C@@H]2OC[C@@H](O)[C@H](O)[C@H]2O)[C@@H](O)[C@H](O)[C@H]1O` (stereo not given in full), the Potency is reported as “inactive”. In the case of `COc1cc(/C=C/C(=O)OCC2OC(OC3(CO)OC(CO)C(O)C3O)C(O)C(O)C2O)ccc1O` (stereo not given), the Potency is reported as “inactive”. In the case of `C=C(C)C(=O)OC1C(OC(C)=O)/C(C=O)=C\CC/C(CO)=C/C2OC(=O)C(=C)C21` (stereo not given), the Potency is reported as 2 µM (active). With `CC(C)=CCC/C(C)=C/CC/C(C)=C/CC[C@]1(C)CCc2cc(O)cc(C)c2O1` the Potency was “inactive”. In the case of `N=C1N=C(N)c2cc3ccccc3cc21`, the Potency is reported as 38.6 µM (active). For `COc1cc(OCc2cccc(-c3ccccc3)c2C)cc(OC)c1CN1CCCC[C@H]1C(=O)O`, the Potency was 8.33 µM (active). For `C=C1C(=O)OC2/C=C(\CO)CC/C=C(\C=O)C(O)C(OC(=O)C(C)CC)C12` (stereo not given), the Potency was 2.86 µM (active). For `CC(C(=O)O)c1ccc(C(=O)c2cccs2)cc1` (stereo not given), the Potency was “inactive”. With `O=C1NC(=NCc2cccs2)S/C1=C/c1ccc2ncccc2c1` the Potency was 1.84 µM (active). In the case of `COc1c2cc(c(O)c1OC)CCCCC(O)CCc1ccc(O)c-2c1` (stereo not given), the Potency is reported as 14.3 µM (active). For `C=C(CO)C(=O)O[C@H]1C[C@@]23O[C@@H]2CC/C(=C/[C@H]2OC(=O)C(=C)[C@H]12)CO[C@H]3O`, the Potency was 11.4 µM (active). With `Cc1ccc(NS(=O)(=O)c2cc3c(cc2F)NC(=O)CC3)cc1Cl` the Potency was 16.4 µM (active). With `C[C@@H]1O[C@@H](O[C@H]2[C@H](O[C@H]3CC[C@@]4(C)C(CC[C@]5(C)C4CC=C4[C@@H]6CC(C)(C)CC[C@]6(C(=O)O)CC[C@]45C)[C@]3(C)CO)OC[C@H](O)[C@@H]2O)[C@H](O)[C@H](O[C@@H]2OC[C@@H](O)[C@H](O)[C@H]2O)[C@H]1O` (stereo not given in full) the Potency was 4.91 µM (active). For `CC(C)[C@@H](C)/C=C/[C@@H](C)[C@H]1CC[C@H]2C3=CC=C4C[C@@H](O)CC[C@]4(C)C3=CC[C@]12C`, the Potency was 11.6 µM (active). In the case of `CC(=O)N[C@@H](C(=O)O[C@H]1CCC(C)(C)[C@@H]2CCC3=C(COC3=O)[C@@]12C)C(C)C`, the Potency is reported as “inactive”. With `CC(C)c1ccc(-c2cc(=O)c3ccccc3o2)cc1` the Potency was 13 µM (active). In the case of `COc1ccc(N2CCOCC2)c2sc(NC(=O)N3CCC(C)(O)CC3)nc12`, the Potency is reported as “inactive”. In the case of `CC(=O)O[C@H]1C[C@@]2(C)[C@@H](CC[C@H]3[C@@]4(C)C=CC(=O)[C@@H](C)[C@@H]4[C@H](OC(C)=O)C(=O)[C@@]32C)/C1=C(\CCC=C(C)C)C(=O)O`, the Potency is reported as “inactive”. For `COC(=O)C#Cc1ccc([N+](=O)[O-])cc1`, the Potency was 2.59 µM (active). For `C=CC(C)(/C=C/c1ccc(O)cc1)CCC=C(C)C` (stereo not given), the Potency was 23.1 µM (active). In the case of `Nc1ncnc2c1nc(N)n2[C@@H]1O[C@H](CO)[C@@H](O)[C@H]1O`, the Potency is reported as 0.517 µM (active). With `C/C=C1\[C@H](O[C@@H]2O[C@H](CO)[C@@H](O)[C@H](O)[C@H]2O)OC=C2C(=O)OCCc3ccc(O)c(c3)Oc3ccc(cc3)CCOC(=O)C[C@H]21` the Potency was 3.85 µM (active). With `O=c1[nH]ccc2c(S(=O)(=O)N3CCCNCC3)cccc12` the Potency was “inactive”. For `COc1ccc(C2(CNC(=O)[C@](C)(Cc3c[nH]c4ccccc34)NC(=O)Nc3ccc([N+](=O)[O-])cc3)CCCCC2)nc1`, the Potency was 20.6 µM (active).

— PubChem BioAssay (NCATS)
Potency means the concentration at half of the fitted maximal effect.
